In the supplement of paper PMC6378613:

Compound: Cc1ccc(-c2ccc3c(ccc4sc5c(c43)NC[C@@H](C)NC5=O)n2)cn1
Assay: kinase activity remaining relative to vehicle control; higher = less inhibition
Method: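 In vitro radiometric kinase profiling of the MK2 inhibitor PF-3644022 at 0.1, 1 and 10 µM against a panel of kinases (MRC International Centre for Kinase Profiling, Dundee). Read-out is % kinase activity remaining relative to the vehicle control, mean of n=2.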

UniProt P00519, sequence (P00519 whole entry, looked up): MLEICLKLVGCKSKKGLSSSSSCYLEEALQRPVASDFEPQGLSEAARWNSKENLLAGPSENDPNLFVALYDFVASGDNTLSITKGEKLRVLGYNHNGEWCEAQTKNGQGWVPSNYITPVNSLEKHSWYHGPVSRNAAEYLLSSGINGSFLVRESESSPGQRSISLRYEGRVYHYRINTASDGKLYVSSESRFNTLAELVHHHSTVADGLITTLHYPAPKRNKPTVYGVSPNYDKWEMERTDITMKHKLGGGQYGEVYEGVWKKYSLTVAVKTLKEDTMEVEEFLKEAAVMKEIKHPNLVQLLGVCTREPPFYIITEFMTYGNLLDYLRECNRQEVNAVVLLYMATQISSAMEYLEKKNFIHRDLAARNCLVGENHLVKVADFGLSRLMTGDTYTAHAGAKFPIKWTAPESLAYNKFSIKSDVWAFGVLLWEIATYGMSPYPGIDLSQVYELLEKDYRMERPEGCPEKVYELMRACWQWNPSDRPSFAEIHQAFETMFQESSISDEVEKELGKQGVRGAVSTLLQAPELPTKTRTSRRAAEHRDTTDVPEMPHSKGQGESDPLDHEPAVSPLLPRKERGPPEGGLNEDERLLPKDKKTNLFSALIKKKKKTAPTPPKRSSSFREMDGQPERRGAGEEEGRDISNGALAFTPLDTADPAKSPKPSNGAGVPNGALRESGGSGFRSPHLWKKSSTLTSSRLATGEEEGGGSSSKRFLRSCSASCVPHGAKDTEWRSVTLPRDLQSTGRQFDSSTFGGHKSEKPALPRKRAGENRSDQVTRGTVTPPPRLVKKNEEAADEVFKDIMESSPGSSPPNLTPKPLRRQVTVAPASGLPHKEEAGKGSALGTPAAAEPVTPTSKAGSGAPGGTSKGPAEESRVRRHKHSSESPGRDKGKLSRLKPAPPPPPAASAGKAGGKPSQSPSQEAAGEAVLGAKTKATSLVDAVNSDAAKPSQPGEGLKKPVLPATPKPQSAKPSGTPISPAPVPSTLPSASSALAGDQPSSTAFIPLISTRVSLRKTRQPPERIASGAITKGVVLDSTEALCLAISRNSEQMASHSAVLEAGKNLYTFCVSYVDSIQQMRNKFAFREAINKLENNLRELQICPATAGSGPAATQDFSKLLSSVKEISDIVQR
UniProt Q9UKI8, sequence (Q9UKI8 whole entry, looked up): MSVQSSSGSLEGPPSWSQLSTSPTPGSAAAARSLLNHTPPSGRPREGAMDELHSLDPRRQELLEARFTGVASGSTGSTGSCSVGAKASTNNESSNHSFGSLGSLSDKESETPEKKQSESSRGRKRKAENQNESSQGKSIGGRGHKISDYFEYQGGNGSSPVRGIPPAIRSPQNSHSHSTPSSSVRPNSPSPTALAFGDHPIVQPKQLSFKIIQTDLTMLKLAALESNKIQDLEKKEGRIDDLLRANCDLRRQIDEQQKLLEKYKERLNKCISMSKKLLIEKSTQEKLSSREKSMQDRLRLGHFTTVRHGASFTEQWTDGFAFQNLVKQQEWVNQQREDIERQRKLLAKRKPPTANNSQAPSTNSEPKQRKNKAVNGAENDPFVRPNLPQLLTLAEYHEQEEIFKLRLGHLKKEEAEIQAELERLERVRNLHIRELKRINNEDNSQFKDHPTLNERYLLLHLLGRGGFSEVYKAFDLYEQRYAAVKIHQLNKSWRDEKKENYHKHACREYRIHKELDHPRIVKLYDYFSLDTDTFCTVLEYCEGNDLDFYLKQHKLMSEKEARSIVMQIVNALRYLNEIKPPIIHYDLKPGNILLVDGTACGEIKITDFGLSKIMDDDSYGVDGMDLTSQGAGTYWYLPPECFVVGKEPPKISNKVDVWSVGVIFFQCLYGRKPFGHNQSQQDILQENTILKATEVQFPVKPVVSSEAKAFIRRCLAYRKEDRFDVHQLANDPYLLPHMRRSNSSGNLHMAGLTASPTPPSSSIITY
UniProt Q99683, sequence (Q99683 whole entry, looked up): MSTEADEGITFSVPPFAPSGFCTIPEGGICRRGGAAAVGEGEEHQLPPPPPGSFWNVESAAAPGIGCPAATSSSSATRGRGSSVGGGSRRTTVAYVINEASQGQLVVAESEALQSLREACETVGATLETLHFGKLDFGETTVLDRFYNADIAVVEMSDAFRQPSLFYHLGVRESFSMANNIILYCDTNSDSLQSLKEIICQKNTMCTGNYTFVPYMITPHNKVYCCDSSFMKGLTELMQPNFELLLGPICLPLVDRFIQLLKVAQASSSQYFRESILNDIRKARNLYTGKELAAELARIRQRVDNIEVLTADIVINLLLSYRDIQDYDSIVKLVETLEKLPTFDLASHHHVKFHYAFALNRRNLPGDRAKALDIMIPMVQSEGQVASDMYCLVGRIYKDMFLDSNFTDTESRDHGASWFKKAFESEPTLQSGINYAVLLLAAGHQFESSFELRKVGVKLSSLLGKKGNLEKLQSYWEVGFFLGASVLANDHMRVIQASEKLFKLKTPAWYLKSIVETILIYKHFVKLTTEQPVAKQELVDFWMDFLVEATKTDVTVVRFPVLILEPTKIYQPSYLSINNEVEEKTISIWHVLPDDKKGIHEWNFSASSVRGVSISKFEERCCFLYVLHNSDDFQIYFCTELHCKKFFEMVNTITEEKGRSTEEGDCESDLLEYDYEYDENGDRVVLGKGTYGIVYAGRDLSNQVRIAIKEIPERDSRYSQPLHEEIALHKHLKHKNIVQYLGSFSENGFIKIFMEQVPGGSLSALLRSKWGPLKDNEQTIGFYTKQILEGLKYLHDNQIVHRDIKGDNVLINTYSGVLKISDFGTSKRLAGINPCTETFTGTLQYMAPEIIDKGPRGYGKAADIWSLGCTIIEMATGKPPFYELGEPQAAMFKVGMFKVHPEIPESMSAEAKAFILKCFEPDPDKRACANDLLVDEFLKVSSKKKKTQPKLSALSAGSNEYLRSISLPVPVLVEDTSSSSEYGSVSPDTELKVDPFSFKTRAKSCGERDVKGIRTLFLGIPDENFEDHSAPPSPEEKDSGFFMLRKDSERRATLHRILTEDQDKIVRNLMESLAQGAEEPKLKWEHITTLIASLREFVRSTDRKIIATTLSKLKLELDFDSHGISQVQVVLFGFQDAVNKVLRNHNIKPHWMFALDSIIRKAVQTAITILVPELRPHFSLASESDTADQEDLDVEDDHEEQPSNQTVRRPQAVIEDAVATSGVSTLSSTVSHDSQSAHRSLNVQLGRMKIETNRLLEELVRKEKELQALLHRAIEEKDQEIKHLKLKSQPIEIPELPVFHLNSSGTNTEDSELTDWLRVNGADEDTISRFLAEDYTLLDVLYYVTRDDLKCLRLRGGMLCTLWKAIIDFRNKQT
UniProt Q8IWQ3, sequence (Q8IWQ3 whole entry, looked up): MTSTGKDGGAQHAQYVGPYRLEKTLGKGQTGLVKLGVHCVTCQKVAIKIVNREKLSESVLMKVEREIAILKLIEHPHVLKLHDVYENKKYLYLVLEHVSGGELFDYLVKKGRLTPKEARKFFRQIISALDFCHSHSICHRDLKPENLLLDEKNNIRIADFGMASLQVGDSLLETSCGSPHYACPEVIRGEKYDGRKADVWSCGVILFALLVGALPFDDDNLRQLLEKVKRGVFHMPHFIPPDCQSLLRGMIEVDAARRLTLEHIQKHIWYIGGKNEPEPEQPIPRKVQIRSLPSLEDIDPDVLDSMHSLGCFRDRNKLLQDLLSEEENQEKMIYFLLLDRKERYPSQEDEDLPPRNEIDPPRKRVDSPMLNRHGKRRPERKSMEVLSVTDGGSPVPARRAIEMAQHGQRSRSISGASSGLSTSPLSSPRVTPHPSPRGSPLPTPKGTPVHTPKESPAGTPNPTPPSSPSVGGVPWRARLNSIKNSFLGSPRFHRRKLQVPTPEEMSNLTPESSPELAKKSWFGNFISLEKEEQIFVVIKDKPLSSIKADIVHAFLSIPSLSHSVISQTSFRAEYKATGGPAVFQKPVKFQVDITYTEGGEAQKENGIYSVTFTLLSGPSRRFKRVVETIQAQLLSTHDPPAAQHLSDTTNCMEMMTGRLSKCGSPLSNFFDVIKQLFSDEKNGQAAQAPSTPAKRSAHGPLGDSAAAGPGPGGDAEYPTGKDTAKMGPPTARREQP
UniProt Q06187, sequence (Q06187 whole entry, looked up): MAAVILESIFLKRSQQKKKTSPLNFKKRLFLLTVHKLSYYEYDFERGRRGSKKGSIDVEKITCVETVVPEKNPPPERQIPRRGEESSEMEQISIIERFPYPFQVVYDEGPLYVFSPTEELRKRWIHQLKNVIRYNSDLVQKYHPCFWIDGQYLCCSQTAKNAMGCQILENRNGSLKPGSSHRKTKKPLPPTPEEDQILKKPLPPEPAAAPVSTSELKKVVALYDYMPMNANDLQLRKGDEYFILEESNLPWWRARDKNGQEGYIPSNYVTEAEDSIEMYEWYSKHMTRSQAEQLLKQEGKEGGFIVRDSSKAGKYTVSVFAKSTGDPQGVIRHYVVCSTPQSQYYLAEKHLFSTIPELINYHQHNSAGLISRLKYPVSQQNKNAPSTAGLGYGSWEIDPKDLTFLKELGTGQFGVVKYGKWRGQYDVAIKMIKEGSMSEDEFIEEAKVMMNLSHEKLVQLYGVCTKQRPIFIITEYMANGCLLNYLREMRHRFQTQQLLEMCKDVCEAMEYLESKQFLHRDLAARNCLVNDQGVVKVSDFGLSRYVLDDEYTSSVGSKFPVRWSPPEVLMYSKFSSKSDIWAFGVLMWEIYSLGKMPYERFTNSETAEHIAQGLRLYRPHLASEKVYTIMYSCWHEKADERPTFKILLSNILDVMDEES
UniProt Q9P289, sequence (Q9P289 whole entry, looked up): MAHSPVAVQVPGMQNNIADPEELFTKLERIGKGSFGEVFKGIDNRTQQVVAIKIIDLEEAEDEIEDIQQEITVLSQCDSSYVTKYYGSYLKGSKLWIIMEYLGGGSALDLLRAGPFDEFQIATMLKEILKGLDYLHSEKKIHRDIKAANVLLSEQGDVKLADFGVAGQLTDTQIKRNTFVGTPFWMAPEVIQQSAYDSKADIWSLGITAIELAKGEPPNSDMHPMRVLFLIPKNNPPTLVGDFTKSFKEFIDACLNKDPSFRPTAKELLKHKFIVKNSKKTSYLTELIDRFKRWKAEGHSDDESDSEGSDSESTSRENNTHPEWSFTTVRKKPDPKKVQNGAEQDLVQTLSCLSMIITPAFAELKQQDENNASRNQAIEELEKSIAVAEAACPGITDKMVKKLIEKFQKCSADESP

Target | kinase activity remaining (inhibitor concentration 0.1 µM) [%] | kinase activity remaining (inhibitor concentration 1 µM) [%] | kinase activity remaining (inhibitor concentration 10 µM) [%]
PKC zeta | 115 | 112 | 106
MST4 (UniProt Q9P289) | 99 | 101 | 91
TLK1 (UniProt Q9UKI8) | 113 | 107 | 100
ASK1 (UniProt Q99683) | 106 | 80 | 10
ABL (UniProt P00519) | 120 | 113 | 76
SmMLCK | 118 | 112 | 110
p38 gamma MAPK | 108 | 115 | 97
p38 beta MAPK | 118 | 126 | 117
BRSK2 (UniProt Q8IWQ3) | 77 | 32 | 8
EPH-B1 | 113 | 106 | 106
PKD1 (UniProt P98161) | 96 | 96 | 48
MNK1 (UniProt Q9BUB5) | 105 | 103 | 83
STK33 (UniProt Q9BYT3) | 105 | 83 | 38
BTK (UniProt Q06187) | 120 | 118 | 107
